# From PubChem BioAssay AID927 (National Center for Advancing Translational Sciences (NCATS), 2007)
# Among all 60,000 compounds or so, about 65 (0.1%) were called active. The list comes from a sample in which actives are over-represented; it also holds similar structures and randomly drawn compounds. Values without a mark were called inactive. The call rests on the fitted dose curve; in most records, active means well fitted inhibition curve with a large enough effect; inconclusive means small, poorly fitted or top-dose-only effect; inactive means no such curve, though single readings can be large or run the other way. Non-standard residues stand in square brackets, D forms with d. Residues, ends and D or L forms follow the SMILES beside them. ξ: configuration not given here. ξV = CC(C)C(N)C(=O)O
# Target: Ubiquitin carboxyl-terminal hydrolase 2 (Homo sapiens) (UniProt O75604)
# Test: qHTS Assay for Inhibitors of Ubiquitin-specific Protease USP2a; further: nearly all actives have a fitted effect of over 60% in size
# Conditions: USP2a enzymatic assay; Potency: qHTS inhibition; series mostly up to 38.3 µM; activity change, negative = inhibition: at the top concentration
# From the text: NIH Molecular Libraries Screening Centers Network [MLSCN]
# NIH Chemical Genomics Center [NCGC]
# PI Name: Nicholson, Ben. Progenra Inc, Malvern, PA
# Homeostasis of cellular proteins is maintained through a combination of synthesis and degradation. The pathway that accounts for the majority of protein degradation is the ubiquitin-proteasomal pathway. Ubiquitin (Ub) is highly conserved in all cells and the generation of a multi-Ub chain typically targets proteins for degradation by the proteasome. However, ubiquitination is highly reversible and dynamic. Deubiquitination, the reverse process, is catalyzed through the action of enzymes referred to as isopeptidases or deubiquitinating enzymes (DUBs). This group of enzymes is collectively responsible for maintaining adequate pools of free ubiquitin and regulating the ubiquitination status of cellular proteins. The class of DUBs referred to as the ubiquitin-specific proteases (USP) family functions endoproteolytically to cleave Ub chains from a wide range of protein substrates. USP2a deubiquitinates fatty acid synthase (FASN) which has recently been identified as an emerging oncology target. To identify inhibitors of USP2a a cell-free assay was employed.
# The reporter enzyme chosen is phospholipase A2 (PLA2), which has an absolute requirement for a free amino terminus. Thus, fusion of a UBL to the N-terminus of PLA2 inactivates PLA2. When the UBL-PLA2 reporter enzyme is cleaved by USP2, the activated reporter can subsequently act on its substrate, which is the commercially available NBD C6-HPC (Invitrogen). Thus, this coupled assay gives a fluorescent read-out, which is generated through the cleavage of the PLA2 reporter enzyme. The assay, developed by Progenra, Inc. uses Ub-PLA2 and USP2a at near equal and low (nM) amounts and has been licensed for sale by LifeSensors, Inc. as the Ub-IsoPro1 kit.
# NCGC Assay Protocol Summary:
# The assay buffer, prepared fresh at the day of the assay, contains 20mM Tris-HCl pH 8.0, 2mM CaCl2, 2mM beta-Mercaptoethanol, 0.1% DMSO. 3ul of 40nM (20nM final) USP2 core, which is stored on ice, is dispensed into a medium-binding black solid Kalypsys 1,536 well plate using the Kalypsys dispenser. The assay plate is then pinned with 23nL compound with the Kalypsys pintool in columns 5-48. The controls are pinned as follows: column 1&2 two-fold dilutions of 2M NEM in duplicate; column 3 DMSO; column 4 2M NEM (final concentration 38.2mM). The assay plate is incubated at RT for 30min. Subsequently, 3uL of 40nM (20nM final) Ub-PLA2 and 40uM (20uM final) NBD C6-HPC (stored on ice and protected from light) were dispensed into the plate using the Kalypsys dispenser. Plates were read immediately (0 Hour) on an Envision (Perkin Elmer) plate reader using the following wavelengths Ex 460nm /Em 535nm. Then, the assay plates were incubated for 2.5 hours and read again on the Envision using the same settings
# Data were normalized to the to AC100 inhibition (NEM). Concentration-response curves were fitted to the normalized data and the concentration-response curves were then classified based on curve quality (r2), response magnitude and degree of measured activity. The time zero reading was used to flag fluorescence artifacts.
# Keywords: ubiquitination, deubiquitination, proteases, profluorescent, MLSMR, MLSCN, NIH Roadmap, qHTS, NCGC
# Chain of Ubiquitin carboxyl-terminal hydrolase 2 (Homo sapiens) (O75604 whole entry, looked up): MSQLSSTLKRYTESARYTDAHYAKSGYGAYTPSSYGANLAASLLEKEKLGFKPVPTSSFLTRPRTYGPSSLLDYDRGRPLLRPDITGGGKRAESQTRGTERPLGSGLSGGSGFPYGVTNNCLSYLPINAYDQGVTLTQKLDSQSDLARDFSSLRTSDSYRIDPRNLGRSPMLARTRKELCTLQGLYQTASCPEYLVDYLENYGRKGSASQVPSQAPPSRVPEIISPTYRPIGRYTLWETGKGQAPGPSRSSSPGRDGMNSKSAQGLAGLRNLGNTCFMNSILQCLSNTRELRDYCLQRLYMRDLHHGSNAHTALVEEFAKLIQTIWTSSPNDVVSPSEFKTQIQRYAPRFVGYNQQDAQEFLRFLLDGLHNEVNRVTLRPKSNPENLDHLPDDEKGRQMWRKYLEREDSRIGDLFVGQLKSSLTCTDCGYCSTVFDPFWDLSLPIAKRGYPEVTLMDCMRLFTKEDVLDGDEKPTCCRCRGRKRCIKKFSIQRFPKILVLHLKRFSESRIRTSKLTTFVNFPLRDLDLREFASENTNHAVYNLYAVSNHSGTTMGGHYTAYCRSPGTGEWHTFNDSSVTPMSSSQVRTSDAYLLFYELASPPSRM
row,SMILES,"activity change, negative = inhibition"
1,CC1O[C@@H](Oc2c(-c3ccc(O)c(O)c3)oc3cc(O)cc(O)c3c2=O)C(O)C(O)C1O (stereo partly drawn),-9.94%
2,CCCCN(C)Cc1c(C)[nH]c2ccc(Cl)cc2c1=O,-9.81%
3,CCc1ccc2oc(=O)cc(CN3CCCCC3C)c2c1 (stereo not drawn),-29%
4,O=C(C1=C(O)C(=O)N(Cc2ccccc2)C1c1cccnc1)c1ccco1 (stereo not drawn),-8.78%
5,O=c1c(-c2cc(F)cc(F)c2)nc2cnc(Oc3ccccc3)nc2n1C[C@H]1CCCO1,58.2%
6,Cc1cccc(-n2ncc3c(N4CCc5ccccc54)ncnc32)c1,2.95%
7,COc1ccc(OC)c(NC(=O)CSc2nc(N)c(-c3ccccc3)c(=O)[nH]2)c1,3.67%
8,CCN(CC)CCNC(=O)Cn1cnc2sc(C)c(S(=O)(=O)N3CCOCC3)c2c1=O,-2.24%
9,CCOC(=O)C1CCN(C(=O)Cc2c(C(=O)O)[nH]c3ccccc23)CC1,-3.9%
10,Cc1nonc1NC(=O)c1ccccc1Br,4.87%
11,Cc1c(S(=O)(=O)O)oc2c1C(=O)C(=O)c1c-2ccc2c1CCCC2(C)C,28.5%
12,CN1CC(=O)N=C1N,6.52%
13,CC(=O)NC(C(=O)NCC(N)=O)C(C)C (stereo not drawn) (Ac-[ξV]-Gly-NH2),-3.58%
14,CC(C)=CCC/C(C)=C/CC/C(C)=C/CC/C(C)=C/CO,-13.7%
15,COc1nc(Oc2ccc(=O)n(C)n2)nc(N(C)C)n1,0.801%
16,Cc1ccc(S(=O)(=O)N(C)CC(=O)NC2CCCC2)cc1,6.82%
17,COC(=O)[C@H](Cc1ccccc1)NC(=O)N1CC(C)OC(C)C1 (stereo partly drawn),-0.592%
18,CC1(C)OC2CC3C4CCC5=CC(=O)CCC5(C)C4(F)C(O)CC3(C)[C@]2(C(=O)CCl)O1 (stereo partly drawn),32.2%
19,CCCn1c(=O)c2ccccc2n2c(SCC(=O)/C(C#N)=C(\C)N)nnc12,5.46%
20,COC(=O)CC1C(C)(C)C(OC(C)=O)C2CC3=C4CC(=O)OC(c5ccoc5)[C@]4(C)CCC3[C@@]1(C)C2=O (stereo partly drawn),31.6%
21,CN1CCCc2cc(C#N)c(=O)[nH]c21,2.48% [at 7.66 µM]
22,CC(=O)OCC(=O)[C@@]1(O)CCC2C3CCC4=CC(=O)CC[C@@]4(C)[C@]3(F)C(O)C[C@]21C (stereo partly drawn),8.49%
23,CCN(CC)CCN1C(=O)C(=O)/C(=C(/O)c2ccccc2)C1c1ccccc1F (stereo not drawn),6.03%
24,Nc1nc2[nH]c(=O)c(=O)[nH]c2c(=O)[nH]1,-4.69%
25,Cc1nnc(SCc2cc(=O)[nH]c(N3CCN(Cc4ccccc4)CC3)n2)s1,18.7%
26,COC1C[C@@H](O[C@@H]2C(C)C(=O)OC(C)C(C)C(O)C(C)C(=O)[C@@]3(CO3)CC(C)C(OC3OC(C)CC(N(C)C)C3O)C2C)OC(C)[C@@H]1O (stereo partly drawn),9.14%
27,CC1(C)OC2CC(=O)OC[C@@]23C1CC(=O)[C@]1(C)C3CC[C@@]2(C)C(c3ccoc3)OC(=O)C3O[C@@]321 (stereo partly drawn),-0.539%

row,SMILES,"activity change, negative = inhibition"
1,O=C(CSc1nnc(-c2cccs2)n1-c1ccccc1)N1CCN(C(=O)c2ccco2)CC1,-9.08%
2,Cn1c(=O)c2cn(-c3cccc4ccccc34)cc2n(C)c1=O,25.7%
3,O=C1NS(=O)(=O)c2ccccc21,36%
4,CC(=O)OCC(=O)C1CCC2C3CCC4=CC(=O)CC[C@@]4(C)C3CC[C@]12C (stereo partly drawn),-3.21%
5,CC(=O)N1CCC2(CCCN(Cc3ccc(C#N)cc3)C2)CC1,15.6%
6,Cc1nn(C)c(C)c1S(=O)(=O)N1CCc2ccccc21,2.65%
7,CCC1=C/C(=C\c2ccc3c(c2)OCO3)C(=O)S1,41.1%
8,CC(=O)Nc1ccn(Cc2c(F)cccc2Cl)n1,11.9%
9,COc1ccc(CCC(=O)c2c(O)cc(OC3OC(CO)C(O)C(O)C3O[C@@H]3OC(C)C(O)C(O)C3O)cc2O)cc1O (stereo partly drawn),-9.52%
10,CC(=O)Nc1ccc(S(=O)(=O)N2CCSCC2)cc1,-7.08%
11,CSc1ccc(S(=O)(=O)Nc2cccc(F)c2)cc1,4.55%
12,CC1CC[C@@]23CCC4(C)[C@@]5(C)CCC6C(C)(C)C(O)CC[C@@]6(C)C5C=C[C@@]4(OC2=O)C3C1C (stereo partly drawn),5.73%
13,CCOC(=O)C1Cn2c(nc3c(c2=O)C(C)(CC)Cc2ccccc2-3)S1 (stereo not drawn),-7.77%
14,O=C(O)C1CCN1C1CCCCC1 (stereo not drawn),-1.2%
15,C/C(=C\C(=O)c1ccc(Br)cc1)N1CCCCC1,41.4%
16,Nc1ncnc2c1ncn2C1CC(O)C(CO)O1 (stereo not drawn),-5.52%
17,Cc1nnc(SCC(=O)NCCOc2ccc(Cl)cc2)n1-c1ccccc1,7.14%
18,C=C1C([C@@]2(C)C(OC(C)=O)CC(=O)O[C@@](C)(COC(C)=O)C2CC(=O)OC)C(OC=O)C(OC(=O)C(O)C(C)CC)[C@]2(C)C(c3ccoc3)CC(=O)C12O (stereo partly drawn),40.3%
19,S=C1SCN(CCN2CCOCC2)CN1Cc1ccccc1,-1.7%
20,CC(=O)NC1CC2CCCC(C1)N2CC(=O)Nc1ccccc1 (stereo not drawn),6.5%
21,O=C1OC(C(O)CO)C(O)=C1O (stereo not drawn),-9.98%
22,CC(=O)Nc1ccc(S(=O)(=O)N2CCC(N(C)CCC(C)C)CC2)cc1,4%
23,CC(C)C1=CC2=CC[C@@H]3[C@](C)(CO)CCC[C@]3(C)C2CC1 (stereo partly drawn),4.02%
24,Cc1cc(=O)n2nc(N3CCCC(C(=O)N4CCN(C)CC4)C3)sc2n1 (stereo not drawn),-6.44%
25,O=c1c(O)c(-c2ccc(O)cc2)oc2ccccc12,55.6%
26,CC(=O)Oc1c2c(c3c(c1CC=C(C)C)O[C@@]14C(=CC5CC1C(C)(C)OC4(C/C=C(\C)C(=O)O)C5=O)C3=O)OC(C)(CCC=C(C)C)C=C2 (stereo partly drawn),48.5%
